Shown are actives, neighbours in structure and some others; about 19% of the full set was active somewhere.
IL-1B inflam inh: blocks inflammasome-driven IL-1 beta release; activity change, % at 57.5 µM; THP-1 LPS/ATP IL-1B secretion, AlphaLISA, 16 h; stronger effect = lower value; 360,000 tested, 4.7% active; AID 743279; in the data active = activity change below about -50%; inconclusive = mostly about -30% to -49%
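THP-1 cells pretreated 1 hr with compounds (up to 57.5 uM final), then stimulated with LPS (250 ng/mL final) plus ATP (1.25 mM final); secreted IL-1B measured by AlphaLISA after 16 hr, decreased signal indicating inhibition.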
ELG1 DNA repair: blocks ELG1-dependent DNA repair in HEK293T cells. HEK293T ELG1-luciferase reporter, luminescence, 16 h; DNA damage induced by 5-fluorouridine. Potency, µM (titrated, usually from 46.1 µM), without a hit: at the highest dose activity change, negative = inhibition, usual class: inhibitors. 330,000 tested, 2.3% active. AID 504467; also: potency is read from the fitted curve at half-maximal effect; nearly all actives have a fitted effect of over 55% in size
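Luminescence from the luciferase reporter, measured 30 min after ONE-Glo reagent at room temperature, was the read-out. Beforehand, 2,000 cells per well were exposed for 16 hr at 37 °C to 5-fluorouridine together with compound or vehicle.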
DT40 TDP1 no CPT: qHTS for Inhibitors of human tyrosyl-DNA phosphodiesterase 1 (TDP1): qHTS in cells in absence of CPT. DT40 Tdp1-/- hTDP1 cells, no CPT, ATP luminescence, 48 h. Potency, µM (titrated, usually from 46.2 µM), for inactives: at the highest dose activity change, negative = growth inhibition, usual class: inhibitors. 420,000 tested, 15% active. AID 686978, 2013; also: potency is read from the fitted curve at half-maximal effect; nearly all actives have a fitted effect of over 55% in size
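DT40 Tdp1-/-;hTDP1 cells, no CPT (DMSO vehicle only), 400 cells/well; compounds pin-transferred; ≥48 hr, 37 °C; CellTiter-Glo 30 min RT dark, luminescence read.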
HT1080 IDH1KD tx: kills HT-1080 cells with IDH1 knockdown; HT-1080 IDH1 knockdown viability, ATP luminescence, 48 h; Potency, µM (titrated, usually from 46.1 µM), for inactives: top-dose activity, negative = toxicity, most hits filed as cytotoxic; 360,000 tested, 2% active; AID 686971;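 also: potency is read from the fitted curve at half-maximal effect; 0% = DMSO wells and -100% = cell-free medium wells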
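Luminescent ATP read-out (CellTiter-Glo, 10 min at room temperature) after 48 h compound exposure at 37 °C gave viability of IDH1-knockdown HT-1080 cells. Activity was normalised to DMSO and cell-free wells, then fitted as concentration-response curves.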
HT1080NT lethal: kills 2HG-producing HT-1080-NT fibrosarcoma cells; HT-1080-NT fibrosarcoma viability, CellTiter-Glo ATP luminescence, 48 h; Potency, µM (titrated, usually from 46.1 µM), without a hit: top-dose activity, negative = less viability, most hits filed as cytotoxic; 360,000 tested, 1.6% active; AID 686970;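 also: NT is the 2HG producing partner of a matched IDH1 knockdown line; potency is read from the fitted curve at half-maximal effect; 0% = DMSO-treated cells and -100% = media-only wells without cells; nearly all actives have a fitted effect of over 55% in size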
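HT-1080-NT fibrosarcoma cells (2HG-overproducing), 750 cells/well in RPMI with 5% FBS, dosed after 2 h and incubated 48 h at 37C. CellTiter-Glo luminescence normalized to DMSO and no-cell wells; concentration-response curves fitted and classed.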
TDP1 cell CPT: DT40-hTDP1 cell growth loss with CPT. chicken DT40 Tdp1-/-;hTDP1 cells + 20 nM CPT, ATP luminescence, 48 h. Potency, µM (top dose mostly 46.2 µM), inactives show at the top dose activity change, negative = growth inhibition, most hits filed as inhibitors. 420,000 tested, 12% active. AID 686979; also: potency is read from the fitted curve at half-maximal effect; nearly all actives have a fitted effect of over 55% in size
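Chicken DT40 Tdp1-/- cells complemented with human TDP1, 400 cells/well, exposed to compounds plus 20 nM camptothecin for at least 48 h at 37 C; viability read as ATP content by CellTiter-Glo luminescence.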
An asterisk follows results filed as active; i = inactive; u = inconclusive; x = no result given. Unless noted, calls follow the shape of the dose curve; as a rule, active = well fitted curve in the direction sought with a large enough effect; inconclusive = small, poorly fitted or top-dose-only effect, or another doubt; inactive = no such curve, though single readings can be large; an effect the other way counts as inactive or inconclusive. Unless noted, % is scaled to controls: 0 for no effect and ±100 for the full control effect.

SMILES	IL-1B inflam inh	ELG1 DNA repair	DT40 TDP1 no CPT	HT1080 IDH1KD tx	HT1080NT lethal	TDP1 cell CPT
CC1CCN(C(=O)c2cc(-c3ccc(Cl)cc3)on2)CC1	x	x	-21.2%	x	x	u
COc1cc(C(=O)N/N=C/c2ccc3c(c2)c2ccccc2n3C)ccc1O	i	-16.2%	14.6µM*	u	u	u
CCc1cc(C(=O)NCC2CCCO2)sc1C (stereo not drawn)	2.1	u	11.9%	5.3%	0.0%	18.2%
CCn1c(COc2ccc(=O)n(-c3ccccc3)n2)n[nH]c1=S	8.9	4.8%	-15.0%	-0.1%	14.6%	24.3%
COC(=O)c1ccc2c(=O)n(CC3CCCO3)c(SCC(=O)NCCc3ccc(S(N)(=O)=O)cc3)nc2c1 (stereo not drawn)	3.9	-8.7%	u	15.3%	-0.3%	-19.3%
CCCCN(C)C(=O)C1CCCN(c2ncnc3onc(-c4ccc(F)cc4)c23)C1 (stereo not drawn)	x	x	23.1µM*	x	x	14.6µM*
COc1cc(NC(=O)Cn2c(=O)n(CC3CCC(C(=O)NCCc4ccccc4)CC3)c(=O)c3ccccc32)cc(OC)c1 (stereo not drawn)	x	x	u	x	x	11.6µM*
Cc1ccc(S(=O)(=O)N2CCN(S(=O)(=O)N3CCCCC3)CC2)c(C)c1	14.3	16.4µM*	-21.7%	9.0%	-9.3%	-16.7%
CCCCn1c(N)c(N(CCOC)C(=O)COC(=O)COc2cccc(C(C)=O)c2)c(=O)[nH]c1=O	16.0	5.0%	-4.0%	-2.4%	7.6%	2.8%
CCOC(=O)c1ccc(NS(=O)(=O)c2c(N)n(C)c(=O)n(C)c2=O)cc1	20.1	x	u	-1.9%	-1.6%	16.4µM*
COc1ccc(C(=O)N/N=C/c2ccc3cccc(OCc4ccccc4)c3n2)cc1	137.9	14.6µM*	8.2µM*	u	u	u
O=C(CCc1ccccc1Cl)NC1CCCN(c2ccc(C(F)(F)F)cn2)C1 (stereo not drawn)	0.0	5.8%	5.5%	15.1%	-1.8%	u
Cc1c(N)cccc1Cl	1.9	x	5.6%	x	x	6.7%
COc1cccc(NC(=S)NCCN2CCOCC2)c1	24.7	-2.0%	-6.2%	-1.1%	-9.1%	-1.0%
Cc1ccc(NC(=O)CS(=O)CC(=O)NC23CC4CC(CC(C4)C2)C3)cc1 (stereo not drawn)	-19.9	-8.7%	u	-6.9%	-7.1%	-27.6%
O=C(N/N=C/c1ccoc1)c1cccc(OC(F)(F)C(F)F)c1	-3.1	x	-24.1%	1.2%	-4.0%	-12.2%
CCOC(=O)C1CCN(S(=O)(=O)c2cccc(-c3cn4cccnc4n3)c2)CC1	-27.0	13µM*	u	-6.2%	-14.2%	u
CCN(Cc1cccc(OC)c1)CC1CCCN(CCc2cccc(OC)c2)C1 (stereo not drawn)	-10.8	1.5%	u	-0.7%	1.7%	14.6µM*
COc1ccc(CNc2ncnc3ccc(-c4ccccc4C#N)cc23)c(OC)c1	x	x	-8.6%	x	x	u
CCc1ccc(Nc2ncnc3nc[nH]c23)cc1	-23.7	u	-26.6%	0.2%	27.5%	-9.5%
CCN(CC1CCCN(CCc2cccc(OC)c2)C1)C(=O)C=C(C)C (stereo not drawn)	13.8	-4.5%	-0.2%	-0.9%	7.0%	-8.7%
O=c1cc(-c2ccc(F)cc2)nc(SCc2nc(-c3ccc(Cl)cc3)no2)[nH]1	x	x	-22.4%	x	x	-17.2%
Cc1nn(CC(=O)N(C)Cc2ccccc2)c(=O)c2cccn12	9.0	u	-2.3%	0.0%	5.1%	-8.8%
Cc1ccc(S(=O)(=O)N2CCN(C)CC2)c(C)c1	1.9	9.3%	-7.1%	4.3%	-3.3%	-3.3%
COc1ccc(NC(=O)C(Cc2ccccc2)NS(=O)(=O)c2ccc3c(c2)oc(=O)n3C)c(OC)c1 (stereo not drawn)	x	x	-19.9%	x	x	-8.7%
CCOc1ccc(C(=O)Nc2cccc(NC(=O)c3ccc(Cl)cc3Cl)c2)cc1	x	x	20.6µM*	x	x	u

Screening results (PubChem BioAssay)
